ChEMBL document CHEMBL3433997, “St. Jude Leishmania screening dataset” (2016)

Assays:
Type in all cases: functional
[1] = biological target: Solute carrier family 2, facilitated glucose transporter member 1 (Homo sapiens) (UniProt P11166); assay: ST_JUDE_LEISH: Cytotoxicity at 2uM final concentration against transgenic Leishmania Mexicana promastigotes LmGLUT1 that are glucose transport deficient and complemented with the human glucose transporter GLUT1. Activity is measured by DNA content using SYBR green in vitro
Sequence of Solute carrier family 2, facilitated glucose transporter member 1 (Homo sapiens) (P11166 whole entry): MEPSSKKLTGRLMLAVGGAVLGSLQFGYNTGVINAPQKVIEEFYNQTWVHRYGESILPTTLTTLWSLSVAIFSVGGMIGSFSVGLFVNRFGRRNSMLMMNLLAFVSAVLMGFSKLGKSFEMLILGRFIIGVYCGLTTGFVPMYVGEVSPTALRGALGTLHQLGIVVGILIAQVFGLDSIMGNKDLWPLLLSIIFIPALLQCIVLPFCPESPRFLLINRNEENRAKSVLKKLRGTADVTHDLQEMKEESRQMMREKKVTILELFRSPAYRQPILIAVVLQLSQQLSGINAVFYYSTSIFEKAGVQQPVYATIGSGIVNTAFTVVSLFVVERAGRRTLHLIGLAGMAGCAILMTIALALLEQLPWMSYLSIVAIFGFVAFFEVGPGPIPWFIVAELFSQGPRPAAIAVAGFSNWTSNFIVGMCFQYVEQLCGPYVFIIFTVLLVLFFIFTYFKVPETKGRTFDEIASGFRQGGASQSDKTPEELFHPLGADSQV

[2] = biological target: Hexose transporter 1 (Plasmodium falciparum) (UniProt O97467); assay: ST_JUDE_LEISH: Cytotoxicity at 2uM final concentration against transgenic Leishmania Mexicana promastigotes LmPfHT that are glucose transport deficient and complemented with the Plasmodium falciparum hexose transporter. Activity is measured by DNA content using SYBR green in vitro
[3] = biological target: Glucose transporter (Leishmania mexicana) (UniProt O61059); assay: ST_JUDE_LEISH: Cytotoxicity at 2uM final concentration against transgenic Leishmania Mexicana promastigotes LmGT2 that are glucose transport deficient and complemented with the L. Mexicana glucose transporter 2. Activity is measured by DNA content using SYBR green in vitro

SMILES | inhibition [1] [%] | inhibition [2] [%] | inhibition [3] [%]
CN1CCC(NCc2ccc(-c3ccc(C(F)(F)F)cc3)cc2)CC1 | -0.71 | -0.76 | 0.62
O=C(Nc1ccc(N2CCCN(Cc3cccc(F)c3)CC2)cc1)c1cccs1 | -0.38 | -0.87 | -3.03
COc1ccc(CNCc2ccccc2)cc1-c1cccc(S(=O)(=O)NCCN2CCCC2)c1 | 1.03 | 1.05 | -3.15
Cn1cncc1C(=O)Nc1cccc(-c2csc(-c3nc4ccccc4[nH]3)c2)c1 | 2.44 | 3.44 | 2.3
O=C(N/N=C/c1nc2ccccc2[nH]1)c1cccc([N+](=O)[O-])c1 | 2.46 | 1 | 0.25
CCCNC(=O)C1Cc2cc(OC)c(OC)cc2C2(N1)C(=O)N(Cc1cccc(OC)c1)c1ccccc12 (stereo unspecified) | -1.15 | 0.36 | -0.47
CCOc1ccc(C(=O)Nc2ccc(-c3nc4ccccc4[nH]3)cc2)cc1[N+](=O)[O-] | 1.79 | 2.52 | 1.46
CCCCOc1c(CCC)cc(Cc2cnc(N)nc2N)cc1CCC | 7.57 | 3.82 | -0.35
CNC(=O)CC(=O)NCCc1ccc(Cl)cc1 | -0.63 | 1.17 | 0.06
CC(C)(C)c1ccc(-c2nnc(N)nc2N)cc1 | 1.1 | 0.43 | 0.09
C#CCNCc1ccc(-c2cccc(-c3nc4cccc(C)c4[nH]3)c2)cc1 | 6.77 | 4.1 | 3.18
O=C(/C=C/c1ccc(I)cc1)NCCCCCN1CCC(c2c[nH]c3ccccc23)CC1 | 3.43 | 1.79 | 2.95
CCN(CC)CCCC(C)Nc1cc(C)nc2cc(Cl)ccc12 (stereo unspecified) | 0.9 | 1.6 | 0.08
Cc1[nH]c(C)c(-c2ccc(Br)cc2)c(=O)c1Cl | 4.57 | 3.47 | 3.22
COc1ccc(-c2cccc(NC(=O)c3cccc(C#N)c3)c2)cc1CNC(C)C | 9.6 | 8.42 | 5.03
CC[C@]1(C)C[C@@H](NC(=O)NC(=O)c2ccc(OC)cc2)[C@]2(C)[C@H](C)CC[C@]3(CCC(=O)[C@H]32)[C@@H](C)[C@@H]1OC(=O)NC(=O)c1ccc(OC)cc1 | 7.7 | 5.47 | 7.04
CCOc1c(OC)ccc2c1CCN(CCN1CCC(CNC(=O)c3ccc(-c4ccc(C(F)(F)F)cc4)cc3)CC1)C2 | -1.88 | -0.64 | 0.24
O=C(Nc1ccccc1)N(Cc1cccc(-c2ccc(CNCc3ccc4c(c3)OCO4)cc2)c1)C1CCN(Cc2ccccc2)CC1 | 2.89 | 4.07 | 2.52
C=CCn1c(Sc2ccc(C#N)c([N+](=O)[O-])c2)nnc1-c1cccc(Cl)c1 | -1.46 | -0.51 | -1.95
N#Cc1cccc(Nc2nccc(Nc3ccc(Oc4ccccc4)cc3)n2)c1 | 6.87 | 5.4 | 0.2
COc1cccc(-c2csc(C(=O)NC3CCCCN(Cc4ccc(C(C)(C)C)cc4)C3)c2)c1 (stereo unspecified) | 4.84 | 7.61 | 5.14
COc1ccc(CCNC(=O)c2ccc(-n3cc(NC(=O)c4cccnc4)cn3)cc2)cc1OC | 3.78 | 3.85 | 3.79
